Bioassay records from PubChem BioAssay.
Most compounds without a hit are left out; they make up all but 6.5% or so of the library.
TGFb inhibitor: qHTS for Inhibitors of TGF-b. HepG2 CAGA-GFP TGF-b/SMAD3 reporter, GFP fluorescence, 18 h; TGF-beta stimulated, 500 pg/mL final. Potency, µM (series often up to 46.1 µM), hits mostly inhibitors. actives 1.2% (n = 410,000); note: nearly all actives have a fitted effect of over 65% in size
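HEPG2 CAGA-GFP, 1000 cells/well; 2 h settle, 37 C; cpd via pin tool; TGF-b 500 pg/mL final; 18 h, 37 C; GFP imaging ex488/em500-530; %Activity normalised to -TGF-b and +DMSO controls; CRC fit, curve class.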
HepG2 tox: qHTS for Inhibitors of TGF-b: Cytotox Counterscreen; actives 0.76% (n = 410,000); HepG2 CAGA-GFP viability, ATP luminescence, 18 h; AID 588856, 2011; Potency, µM (series often up to 46.1 µM), most hits filed as cytotoxic
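CellTiter-Glo luminescence gave cytotoxicity after 18 hours at 37 degrees C. The cells were HepG2 CAGA-GFP in 1% FBS DMEM, stimulated with 500 pg/mL TGF-beta after compound addition. %Activity was normalised to no-cell wells (complete cell-killing) and DMSO (no toxicity), and curves were fitted and classified.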
Giardia kill: Small Molecules that selectively kill Giardia lamblia: qHTS. Giardia lamblia trophozoite viability. activity change, % at 7.66 µM, hits read low. actives 0.15% (n = 340,000); in the data active = activity change below about -80%; inconclusive = between about -30% and that limit;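 note: parasites exposed to compound for two days anaerobically before the ATP read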
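Trophozoites 100 cells/well + cpd; 48 hrs, 37 deg C, anaerobic. ATPLite 1-Step added, 15-30 min RT, luminescence read (ATP-based viability).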
HT1080 IDH1KD tx: qHTS for induction of synthetic lethality in tumor cells producing 2HG: qHTS for the HT-1080-IDH1KD cell line; HT-1080 IDH1 knockdown viability, ATP luminescence, 48 h; Potency, µM (doses to about 46.1 µM), most hits filed as cytotoxic; actives 2% (n = 360,000)
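CellTiter-Glo luminescence after 48 h compound exposure at 37 degrees C of IDH1-knockdown HT-1080 cells in 5% FBS RPMI. %Activity scaled between DMSO wells and cell-free media wells, with curves fitted and assigned curve classes.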
IL1B secr inh: qHTS for Inhibitors of Inflammasome Signaling: IL-1-beta AlphaLISA Primary Screen | activity change, % at 57.5 µM | actives 4.7% (n = 360,000) | THP-1 LPS/ATP IL-1B secretion, AlphaLISA, 16 h; active compounds read low; in the data active = activity change below about -50%; inconclusive = mostly about -30% to -49%
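THP-1 cells pretreated 1 hr with compounds (up to 57.5 uM final), then stimulated with LPS (250 ng/mL final) plus ATP (1.25 mM final); secreted IL-1B measured by AlphaLISA after 16 hr, decreased signal indicating inhibition.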
HT1080-NT tox: qHTS for induction of synthetic lethality in tumor cells producing 2HG: qHTS for the HT-1080-NT fibrosarcoma cell line; HT-1080-NT fibrosarcoma viability, CellTiter-Glo ATP luminescence, 48 h; Potency, µM (doses to about 46.1 µM), hits mostly cytotoxic; actives 1.6% (n = 360,000);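 note: NT is the 2HG producing partner of a matched IDH1 knockdown line; nearly all actives have a fitted effect of over 55% in size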
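HT-1080-NT; 750 cells/well; 5% FBS RPMI; 48 h compound, 37 degrees C; CellTiter-Glo luminescence; curve fitting and curve-class assignment.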
Large screens that a line does not name were inactive; ! = not confirmed by another sample. Unless noted, calls come from the whole dose curve; as a rule, active = well fitted curve in the direction sought with a large enough effect; inconclusive = small, poorly fitted or top-dose-only effect, or another doubt; inactive = no such curve, though single readings can be large; an effect the other way counts as inactive or inconclusive.

C#CCOCCOCCOCCNc1nc(N2CCN(C(=O)CCCCCCCCCCNC(=O)[C@H](CCCCN)n3cc(CCCC(=O)O)nn3)CC2)nc(N2CCN(C(=O)CCCCCCCCCCNC(=O)[C@H](CCCN=C(N)N)n3cc(C[C@@H](C)CC)nn3)CC2)n1	TGFb inhibitor inconclusive, IL1B secr inh -73
CC1=C(C(=O)N(C(C)C)C(C)C)CC(CC(=O)NCCc2ccccn2)C(=O)N1CCC1=CCCCC1 (stereo unspecified)	none (no result: Giardia kill)
O=S(=O)(c1ccc2c(c1)C(=NO)c1cc(S(=O)(=O)N3CCCCC3)ccc1-2)N1CCCCC1	TGFb inhibitor inconclusive, HepG2 tox 1.8µM, HT1080 IDH1KD tx 0.58µM, IL1B secr inh -85, HT1080-NT tox 0.37µM
C/C(=N\Nc1ccccn1)c1ccc(C(C)C)cc1	TGFb inhibitor 13µM
O=C(COC(=O)c1cc(S(=O)(=O)N2CCCC2)ccc1O)Nc1ccc(SC(F)F)cc1	Giardia kill inconclusive
FC(F)Oc1ccc(-c2csc(NNC3=NCCCCC3)n2)cc1	HT1080 IDH1KD tx inconclusive, IL1B secr inh -93, HT1080-NT tox inconclusive
Cc1ccc(NC(=O)c2ccc(S(=O)(=O)N(C)c3ccccc3)cc2)cc1S(=O)(=O)N1CCOCC1	TGFb inhibitor inconclusive
CCC(=O)OCC(=O)C1(OC(=O)CC)[C@H](C)C[C@H]2[C@H]3[C@H]([C@@H](O)C[C@@]21C)[C@@]1(C)C=CC(=O)C=C1C[C@H]3Cl (stereo partly specified)	HT1080 IDH1KD tx inconclusive, IL1B secr inh -51, HT1080-NT tox inconclusive
C/C=C(/C(=C/C)c1ccc(O)cc1)c1ccc(O)cc1	TGFb inhibitor inconclusive
Cc1ccc(-c2nc(CS(=O)CC(=O)NCCN3CCCC3)c(C)o2)cc1 (stereo unspecified)	none
CCC(C)Cn1cnc2c(SCc3ccccc3F)nc(N)nc21 (stereo unspecified)	IL1B secr inh -56
O=C(NC(=C(Cl)Cl)S(=O)(=O)c1ccc(Cl)cc1)c1ccccc1	TGFb inhibitor inconclusive, HT1080 IDH1KD tx inconclusive, IL1B secr inh -93, HT1080-NT tox inconclusive
COCCCNC(=O)c1cc(Sc2nnc(C)s2)nc2ccccc12	none
OC1CCCN(c2c3c(nc4cc(-c5cccc(Cl)c5)nn24)CCC3)C1 (stereo unspecified)	TGFb inhibitor inconclusive, IL1B secr inh -102, HT1080-NT tox inconclusive
Nc1ccc(-c2nc3c(Cl)c(N)ccc3[nH]2)cc1	none
C#CCOCCOCCOCCNc1nc(N2CCOCC2)nc(N2CCN(C(=O)CCCCCCCCCCNC(=O)[C@H](CO)n3cc(CCCCCN)nn3)CC2)n1	none
C#CCOCCOCCOCCNc1nc(N2CCN(C(=O)[C@H](Cc3cc4ccccc4[nH]3)n3cc(C(N)CC(C)C)nn3)CC2)nc(N2CCN(C(=O)[C@H](CCC(=O)O)n3cc(C(N)[C@H](C)CC)nn3)CC2)n1 (stereo partly specified)	none
COc1ccc(C2NCCc3c2[nH]c2ccccc32)cc1COc1ccc(F)cc1 (stereo unspecified)	TGFb inhibitor inconclusive, HepG2 tox 11µM, HT1080 IDH1KD tx inconclusive, IL1B secr inh -93, HT1080-NT tox inconclusive
O=S(=O)(c1cnc(Cl)c(Br)c1)N1CCN(c2ncccn2)CC1	none
Cc1ccc(NC2c3ncccc3C(=O)N2c2ccccc2C)cc1C (stereo unspecified)	TGFb inhibitor inconclusive
CC(=O)c1cccc(NC(=S)NCCc2ccc(Cl)cc2)c1	IL1B secr inh -92
COc1cc(C(=O)Nc2ccc(Cl)c(C(F)(F)F)c2)cc(OC)c1OC	IL1B secr inh -84, HT1080-NT tox inconclusive
O=[N+]([O-])c1cc(-c2ccccc2)cc([N+](=O)[O-])c1O	TGFb inhibitor inconclusive, HT1080 IDH1KD tx inconclusive, HT1080-NT tox 18.4µM
COC(=O)C1=C(C)N(c2ccc(Cl)c(Cl)c2)C(=O)C1	TGFb inhibitor inconclusive, HT1080 IDH1KD tx inconclusive, HT1080-NT tox 15µM
CCCOC(=O)c1ccc(Cl)c(NC(=O)c2ccc(-c3ccccc3)cc2)c1	none
O=S(=O)(c1cccc(F)c1)N1CCN(c2nc(-c3cccnc3)nc3ccccc23)CC1	IL1B secr inh -57
CCCN(CCC)CCN1C(=O)C2C(C(=O)Nc3ccc(C)cc3)C3C=CC2(O3)C1C(=O)NC1CCCCC1 (stereo unspecified)	IL1B secr inh inconclusive
Clc1cccc(N/N=C/c2ccc(N3CCOCC3)cc2)c1	none
CCOc1ccc(CCNC(=O)CSc2n[nH]c(-c3ccccc3)n2)cc1OCC	none (no result: Giardia kill, HT1080 IDH1KD tx, IL1B secr inh, HT1080-NT tox)
COc1ccc(Cn2c(/C=C/c3ccccc3)nc3ccccc32)cc1	TGFb inhibitor inconclusive, HT1080 IDH1KD tx inconclusive, IL1B secr inh -78, HT1080-NT tox 11µM
CCc1ccc2nc(N=C(N)N)nc(C)c2c1	HT1080 IDH1KD tx inconclusive, IL1B secr inh -91, HT1080-NT tox inconclusive
CCCN1C2CCCC1CC(NC(=S)NCCCOCC)C2 (stereo unspecified)	none
O=C(Oc1ccc(-c2nnco2)cc1)c1ccc(Br)o1	none
CCCCn1c(N)c(N(CC)C(=O)c2ccc(C#N)cc2)c(=O)[nH]c1=O	none
COc1ccc2c(c1)CC/C(=C/c1ccccn1)C2=O	TGFb inhibitor inconclusive, IL1B secr inh inconclusive
CCCCN(C(=O)c1cc(S(=O)(=O)N2CCOCC2)ccc1N1CCOCC1)c1ccccc1	none (no result: Giardia kill)
O=C(CCl)N1CCN2C(=O)c3ccccc3C12c1ccc(Cl)cc1 (stereo unspecified)	TGFb inhibitor inconclusive, HT1080 IDH1KD tx 8.2µM, IL1B secr inh -95, HT1080-NT tox 9.2µM
Cc1ccc(NC(=O)c2ccc(F)c(S(=O)(=O)NCCc3ccccc3)c2)cc1F	TGFb inhibitor 11µM, HepG2 tox 10µM (no result: Giardia kill, HT1080 IDH1KD tx, IL1B secr inh, HT1080-NT tox)
COc1ccc(C(=O)NNC2=CC(=O)CC(C)(C)C2)cc1OC	none
O=C(C[n+]1ccccc1)Nc1cc(C(F)(F)F)ccc1Cl	none
CC1=CC(C)(C)N=C(Nc2nc(C)c3cc(C)cc(C)c3n2)N1	TGFb inhibitor inconclusive, IL1B secr inh -95.1
CC(NC(=O)CN1C(=O)NC(Cc2ccccc2)(Cc2ccccc2)C1=O)C12CC3CC(CC(C3)C1)C2 (stereo unspecified)	HT1080 IDH1KD tx inconclusive, HT1080-NT tox 20.6µM
CC(C)C(c1nnnn1Cc1ccccc1)N(CCCO)Cc1cc2cc3c(cc2[nH]c1=O)OCO3 (stereo unspecified)	IL1B secr inh -60
CSC1=NC(C)(C)C=C(/C=C/c2ccc(Cl)cc2Cl)N1	TGFb inhibitor inconclusive, HT1080 IDH1KD tx inconclusive, IL1B secr inh -105, HT1080-NT tox inconclusive
COc1ccc(S(=O)(=O)N2CCN(C(=O)c3cc4c(s3)CCCC4)CC2)cc1	TGFb inhibitor inconclusive
Cc1cc(=O)oc2c(C(=O)/C=C/c3ccccc3)c(O)ccc12	none
COc1ccc(CN2CC[C@H]3C=CC[C@@H](C(=O)Nc4ccc(Cl)c(C(F)(F)F)c4)[C@H]3C2=O)cc1OC	TGFb inhibitor 11.2µM!, IL1B secr inh inconclusive
